# Hit rate of the full screen: of about 5,600 compounds, about 390 (7%) showed an effect of 50% or more. The sample holds strong results, similar compounds and a random draw of the others, so the mix is not that of the screen.
# Columns and labels:
# [1] = target: T1, Protein deacetylase HDAC6 (Homo sapiens) (UniProt Q9UBN7); conditions: at 10 µM
# T1 sequence (whole entry): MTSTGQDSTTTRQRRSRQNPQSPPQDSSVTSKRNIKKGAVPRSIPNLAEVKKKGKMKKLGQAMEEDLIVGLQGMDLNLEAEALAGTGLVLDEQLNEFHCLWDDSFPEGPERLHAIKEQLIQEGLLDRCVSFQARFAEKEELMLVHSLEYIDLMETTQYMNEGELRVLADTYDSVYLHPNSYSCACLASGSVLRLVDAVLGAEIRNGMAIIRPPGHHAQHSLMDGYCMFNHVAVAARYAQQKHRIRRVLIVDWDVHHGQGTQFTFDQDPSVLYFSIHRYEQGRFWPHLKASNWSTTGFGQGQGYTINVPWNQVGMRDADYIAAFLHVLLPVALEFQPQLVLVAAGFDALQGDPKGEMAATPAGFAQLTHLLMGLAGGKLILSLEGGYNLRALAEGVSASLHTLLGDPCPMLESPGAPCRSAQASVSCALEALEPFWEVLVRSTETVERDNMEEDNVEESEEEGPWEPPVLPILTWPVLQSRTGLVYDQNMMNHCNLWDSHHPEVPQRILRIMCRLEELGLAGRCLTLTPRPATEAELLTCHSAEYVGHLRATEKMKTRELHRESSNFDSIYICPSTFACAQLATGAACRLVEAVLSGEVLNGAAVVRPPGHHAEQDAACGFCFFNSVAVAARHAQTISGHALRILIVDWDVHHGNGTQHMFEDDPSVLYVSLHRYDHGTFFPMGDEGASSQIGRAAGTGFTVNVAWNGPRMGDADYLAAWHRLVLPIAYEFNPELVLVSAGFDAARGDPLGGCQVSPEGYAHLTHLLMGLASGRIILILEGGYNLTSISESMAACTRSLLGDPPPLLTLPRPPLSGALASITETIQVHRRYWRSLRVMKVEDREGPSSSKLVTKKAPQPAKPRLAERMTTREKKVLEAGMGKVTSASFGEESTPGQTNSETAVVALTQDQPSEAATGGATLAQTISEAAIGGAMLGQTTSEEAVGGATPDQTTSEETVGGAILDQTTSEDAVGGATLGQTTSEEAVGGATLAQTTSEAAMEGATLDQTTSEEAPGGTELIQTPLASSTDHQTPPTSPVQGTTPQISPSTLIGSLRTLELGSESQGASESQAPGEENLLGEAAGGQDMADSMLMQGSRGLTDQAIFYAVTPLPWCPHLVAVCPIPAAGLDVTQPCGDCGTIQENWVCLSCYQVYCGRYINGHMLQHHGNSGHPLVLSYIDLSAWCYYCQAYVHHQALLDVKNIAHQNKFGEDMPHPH
# [2] = target: Protein deacetylase HDAC6 (Homo sapiens) (UniProt Q9UBN7); conditions: at 10 µM; remark: listed apart in the source
Compound,inhibition [1] [%],inhibition [2] [%]
CCCCCN(CCCOC)C(=O)[C@@H](CCC(=O)O)NC(=O)c1ccc(Cl)c(Cl)c1,9.58,–
CCOCOC[C@H](C[C@H](C)C(=O)NO)NC(=O)c1ccc(Oc2ccccc2)cc1,25.9,–
FCc1ccc(OCCOc2ccc(Cl)cc2Cl)c(Cl)n1,61.7,–
C[C@]12CC[C@H]3C(=CCc4cc(O)ccc43)[C@@H]1CCC2=O,53.8,–
C[C@@H](C1=C(CCN(C)C)Cc2ccccc21)c1ccccn1,-1.4,–
O=C1N[C@H](C(=O)O)CS1,9.69,–
CCCCN1[C@@H]2CC[C@H]1C[C@@H](OC(c1ccc(F)cc1)c1ccc(F)cc1)C2,7.33,–
CNC(C)CC1CCCCC1 (stereo not drawn),-3.99,–
NC(=O)CN1C=CCC(C(N)=O)=C1,-1.44,–
O=S(=O)(c1ccccc1F)N1CCOc2c(N3CCNCC3)cccc21,3.08,–
O=C(O)c1ccccc1C(=O)Nc1ccc(-c2ccccc2)cc1,68,–
Cc1cc(O)c2c(c1)C(=O)c1cc(O)cc(O)c1C2=O,99.6,–
O=C(O[C@@H]1C[C@@H]2C[C@H]3C[C@H](C1)N2CC3=O)c1c[nH]c2ccccc12,61.3,–
CCNCc1cc(C(C)(C)C)c(O)c(C(C)(C)C)c1,36.2,–
CC(C)c1cccc2c1OC(C(C)C)C(=S)N2CC(=O)O (stereo not drawn),33,–
O=C(O)CC1CC(c2ccccc2)=NO1 (stereo not drawn),32.1,–
O=C(O)c1ccccc1S,17.6,–
Cc1cc2sc(NC(=O)Cc3ccccc3)nc2cc1Cl,19.7,–
O=C1C[C@@H](c2ccc(O)cc2)Oc2cc(O)cc(O)c21,73.8,–
O=c1[nH]c2ccccc2c(=O)n1CCCN1CCN(c2ccccc2)CC1,8.65,–
CS(=O)(=O)c1ccc(-c2cnc(N)c(C(=O)Nc3ccccc3)n2)cc1,6.2,–

Compound,inhibition [1] [%],inhibition [2] [%]
"HYALURONIC ACID, CHEMBL5314376",–,-9.36
N=C(N)Nc1ccc(C(=O)Oc2ccc3cc(C(=N)N)ccc3c2)cc1,29.9,–
N#Cc1ccc(N2N=C3c4ccc(C(=O)O)cc4CC[C@@H]3[C@@H]2C2CCCC2)cc1Cl,20.4,–
O=C(O)CC(S)C(=O)O (stereo not drawn),18.6,–
NCC1CC(=O)N(Cc2ccccc2)C1 (stereo not drawn),0.62,–
CC(C)(C)c1[nH]cnc1/C=c1\[nH]c(=O)/c(=C/c2ccccc2)[nH]c1=O,77.4,–
Cc1cc(C)c(NC(=O)N(Cc2ccc3c(c2)Cc2ccccc2-3)C2CCCCCC2)c(C)c1,0.9,–
CCn1cnc(C(=O)NC)c1C(=O)NC,-8.83,–
CC(C)c1nnc(-c2ccc(-c3ccccc3)nc2)n1-c1cccc2nonc12,4.02,–
O=C1N[C@@H]2[C@@H](O)[C@@H](O)[C@H](O)[C@@H](CO)N2C1=O,-6.81,–
Oc1ccc(Cl)cc1,-5.79,–
Cc1cc(C(=O)Nc2cccc(C(=O)Nc3cccc(C(F)(F)F)c3)c2)on1,16.4,–
CN(C)CCC=C1c2ccccc2CCc2ccccc21,60.4,–
O=c1[nH]c(CCl)nc2sc3c(c12)CCCC3,83.4,–
COc1ccc2cc(-c3cc(-c4cc(Cl)cc(Cl)c4)nn3[C@@H](C)c3ccc(C(=O)NCCC(=O)O)cc3)ccc2c1,18.3,–
CCCc1ccc(C(=O)O)cc1,29.1,–
CS(=O)(=O)CS(=O)(=O)OCCCl,9.47,–
COc1ccccc1OC(=O)CNC(=O)Cc1ccc(C(=O)c2ccc(C)cc2)n1C,27.4,–
COc1ncc(-c2ccc3c(Nc4cc(Oc5cc(F)cc(F)c5)cc(C(=O)O)c4)c(S(=O)(=O)NC4CC4)cnc3c2)c(OC)n1,12.8,–
CC(C)(C(=O)O)c1ccc(C(=O)CCCN2CCC(OC(c3ccccc3)c3ccccc3)CC2)cc1,3.08,–
Nc1nc(OCc2ccccc2)c2nc[nH]c2n1,68.9,–

Compound,inhibition [1] [%],inhibition [2] [%]
Cc1cc(NC(=O)C(c2ccccc2)N2CCCc3ccccc32)no1 (stereo not drawn),6.26,–
C[C@@H]1COC(Nc2ccc3ncnc(Nc4ccc(OCc5nccs5)c(Cl)c4)c3c2)=N1,62.5,–
O=C(O[C@H]1[C@H](OC(=O)c2cccnc2)[C@@H](OC(=O)c2cccnc2)[C@H](OC(=O)c2cccnc2)[C@@H](OC(=O)c2cccnc2)[C@H]1OC(=O)c1cccnc1)c1cccnc1,-5.99,–
CN1C(=O)N(c2ccc(C#N)c(C(F)(F)F)c2)C(=O)[C@@]1(CO)c1ccccc1,16.8,–
CCN1CCN(Cc2ccc(C(=O)Nc3ccc(C)c(Oc4ccc5c(c4)CC(=O)N5)c3)cc2C(F)(F)F)CC1,42.8,–
Oc1ccc2ccccc2c1,57.1,–
C[C@]12CCC(=O)C=C1CC[C@@H]1[C@@H]2[C@@H](O)C[C@]2(C)C(=O)CC[C@@H]12,-0.5,–
Nc1nccc(Oc2ccc(NC(=O)c3cn(COP(=O)(O)O)cc(-c4ccc(F)cc4)c3=O)cc2F)c1Cl,21.9,–
Cn1nnc(-c2ccc(-c3ccc(N4C[C@H](COP(=O)(O)O)OC4=O)cc3F)cn2)n1,-2.24,–
O=C(Nc1cnc(Cl)nc1)c1ccc(F)c(F)c1,8.67,–
O=C1NC(=O)c2c1c1c3ccccc3n3c1c1c2c2ccccc2n1C1CCC3O1,1.84,–
COc1cc(OC)c(/C=C/S(=O)(=O)Cc2ccc(OC)c(OP(=O)(O)O)c2)c(OC)c1,6.33,–
COc1cc(OC)c(/C=C2/C(=O)Nc3ccccc32)c(OC)c1,-6,–
CCN(CC)CCOc1ccccc1C(=O)CCc1ccccc1,2.33,–
NC(=S)N/N=C/c1coc2ccccc2c1=O,54.7,–
CCN1CCCC(OC(=O)C(c2ccccc2)c2ccccc2)C1 (stereo not drawn),-1.02,–
CN1CCC2=C(C1)C(c1ccccc1)c1ccccc12 (stereo not drawn),-8.99,–
CNC(=O)Oc1cccc2ccccc12,25.3,–
CCOC(=O)C12CC1/C(=N\O)c1ccccc1O2 (stereo not drawn),38.5,–
CC(=O)N[C@H](C=O)[C@@H](O)[C@H](O)[C@H](O)CO,19.4,–
Fc1ccc(C(c2ccccc2)(c2ccccc2F)n2ccnc2)cc1 (stereo not drawn),-9.89,–

# Source: ChEMBL document CHEMBL4808148, “HDAC6 screening dataset using tau-based substrate in an enzymatic assay yields selective inhibitors and activators” (2021)
